Measurements as given in PubChem BioAssay AID624491 (Broad Institute, 2012).
Out of some 1,800 compounds screened, about 1,400 (78%) were called active. Inconclusive results (about 2%) are left out.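 Rule for the calls: active = fitted curve crossing a set activation limit at or below the highest valid dose tested; inconclusive = flat fit at 30 to 70% activation, or poor fit; inactive = the rest, including signal decreases.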 So high a share suggests a set chosen from earlier hits. Not all results are given here. Potency and affinity values are given separately.

test: N-linked glycosylation inhibitors, luciferase reporter, dose response, D54 ERlucT cells, luminescence, cherry-picks (AID 624491); conditions: 24 h, 100% = twice neutral-control luminescence; series mostly up to 19.5 µM; activation (NLG inhibition): at the top concentration;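 note: signal gain reflects blocked N-linked glycosylation of a luciferase reporter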

Activation (NLG inhibition), inactive:
CC1(C(=O)NCc2ccccc2)Cc2c(-c3ccc4c(c3)OCO4)ccnc2O1 (stereo not drawn) 48.3%
CC(=O)Nc1cccc(-c2ccnc3c2CC(C)(C(=O)NCc2ccc(N(C)C)cc2)O3)c1 (stereo not drawn) 30.5%
O=C(CCl)Nc1cc(-c2ccccc2)nn1-c1ccccc1 -66.9%
CCOC(=O)c1c(C)oc2c(F)c(F)c(F)c(F)c2c1=O -96.3%
COc1ccc(S(=O)(=O)Nc2ccc3c(c2)n(C)c(=O)n3C)cc1OC 10.9% [at 5 µM]
CC(=O)Nc1sc(C)c(C)c1C(=O)OCC(=O)Nc1cccc(C)c1 130%
CCOC(=O)c1c(NC(C)=O)sc2c1CCC(C=O)=C2Sc1ccccc1 14.9% [at 5 µM]
COC(=O)c1cc(=O)n(Cc2ccco2)c(=Nc2ccc(F)cc2)s1 1.44%
COc1ccc(-c2nc(NC(=O)C3CC(=O)N(c4ccc5c(c4)OCCO5)C3)sc2C)cc1 (stereo not drawn) 38%
Cc1cnc(NC(=O)C2CC(=O)N(c3cccc(Cl)c3)C2)s1 (stereo not drawn) 0.274% [at 5 µM]
CCOC(=O)C1CCN(S(=O)(=O)Cc2ccccc2)CC1 -4.23% [at 5 µM]
CCOC(=O)C1CCN(Cc2cc(Cl)c3ccccc3c2O)CC1 5.3%
CCOC(=O)/C=C(\C)Sc1cc(=O)oc2ccccc12 0.993%
Cc1ccc(C(=O)Nc2ccc(C(=O)/C=C/c3cccs3)cc2)cc1 14.5%
Cc1ccc(OCC(=O)Nc2ccc(NC(=O)c3cccs3)cc2)c(C)c1 602%
COc1ccc(Nc2nc(N)c(C(=O)c3ccc(F)cc3)s2)cc1 -4.92%
Cc1nn(CC(C)C)c(Cl)c1C(=O)N(c1ccc(Cl)cc1F)S(C)(=O)=O 61.3%
C[C@]1(O)CC(=O)C=C[C@H]1Nc1ccccc1 80%
COc1cccc(-c2cc(C(=O)Nc3cc(OC)c(OC)c(OC)c3)no2)c1 37.2%
COc1cc(NC(=O)N2CCc3nc(NCc4cccc(Oc5ccccc5)c4)ncc3C2)cc(OC)c1OC 33.2%
COc1cc2cc(-c3ccc(O)cc3O)nc(C)c2cc1OC 22%
COc1ccc(C(=O)n2c(-c3ccco3)nc3ccccc32)cc1 18.1%
CCOC(=O)C(=Cc1ccc(-c2ccsc2C(=O)OC)o1)C(=O)OCC 47.5%
CCCN(CCC)S(=O)(=O)c1ccc(C(=O)Nc2nc3c(s2)CCc2ccccc2-3)cc1 88.9%
O=C(NC1CCCCC1)c1cccc2c1C(=O)c1ccc(-c3ccc(OC(F)(F)F)cc3)cc1S2(=O)=O -5.59%
CCN(CC)c1cc(C)c2cc(NC(=O)c3ccccc3OC)ccc2n1 52.2%
CCOC(=O)c1cc2c(ccn2C)n1CC(=O)N1CCN(c2ccccc2)CC1 8.28%
CCOC(=O)c1cc2sccc2n1CC(=O)N1c2ccccc2CC1C (stereo not drawn) 1420%
COc1ccc(-n2c(=S)[nH]c3cc(C(=O)NC4CCCCC4)ccc3c2=O)c(OC)c1 29.5%
COC(=O)c1ccc2c(=O)n(Cc3ccc(C(=O)NC(C)C)cc3)c(=S)[nH]c2c1 35%
CCN1/C(=C/c2ccc3ccccc3[n+]2CC)C=Cc2ccccc21 84%
COc1cc(CCC(=O)Nc2nnc(C)s2)cc(OC)c1OC 31.1%
Cc1noc2ncnc(Sc3ccc(Cl)cc3)c12 -2.99%
Cc1ccc(C)c(N2CCN(c3cnn(-c4nc5ccccc5s4)c(=O)c3Cl)CC2)c1 79.4%
COc1ccc(C2NC(=S)NC3=C2CCCC3=C2SCCS2)cc1 (stereo not drawn) 1170%
O=C(Cc1csc(Nc2nc(=S)[nH]c3ccccc23)n1)NCc1cccc(Cl)c1 163%
CNC(=O)c1cccc2nc3ccccc3nc12 18.8%
CCOc1ccccc1C1CC(=O)Nc2cc3c(cc21)OCCO3 (stereo not drawn) 20.7%
CC(C)Oc1ccccc1C1CC(=O)Nc2cc3c(cc21)OCO3 (stereo not drawn) 18.1%
COc1cc(C2CC(=O)N(c3ccc(C)cc3)C(=O)C2)cc(OC)c1OC 6.21%
COc1cc(/C=C(/C(=O)c2cccs2)c2nc3ccccc3[nH]2)cc(OC)c1O 1.08%
O=C(N/N=C/c1ccc2c(c1)OCO2)C1COc2ccccc2O1 (stereo not drawn) 24.7%
N#Cc1c(NC(=O)/C=C/c2ccco2)sc2c1CCCC2 30.1%
COC(=O)C1=C(C(=O)OC)[C@@H]2N(Cc3ccccc3)c3ccccc3[C@@]23C[C@@H](C(=O)OC)N(C(=O)c2cc(C)oc2C)C3=N1 44.3%
CC(C)C1N=C(c2ccc3c(c2)OCO3)CC(c2ccccc2O)N1 (stereo not drawn) -18.5%
CC(=O)c1ccc(OCC(O)CN2CCN(CCN3C(=O)c4cccc5cccc(c45)C3=O)CC2)cc1 (stereo not drawn) 81.5%
COc1ccc(-c2cc(C(F)F)n3ncc(C(=O)n4ccnc4C)c3n2)cc1 -88.3%
Cc1ccc(-c2cc(C(F)F)n3ncc(C(=O)N4CCc5ccccc54)c3n2)cc1 39.4%
CC(=O)N(C(C)=O)n1c(C)nc2sc3c(c2c1=O)CCCC3 -43.7%
O=C1/C(=C/c2ccccc2)CCc2ccc(Cl)nc21 -3.41%
COc1cccc(-n2c(SCC(=O)NC3CCCCC3)nc3n[nH]c(C)c3c2=N)c1 12.3%
NC(=O)c1ccc2c(=O)n3c(-c4cc(Cl)c(N)c(Cl)c4)csc3nc2c1 3.94% [at 5 µM]
Cc1ccnc(NC(=O)Nc2ccc3c(c2)N(C)C(=O)CS3)c1 17.6%
COC(=O)c1ccc(Oc2cc(C)nc(-n3nc(C)cc3C)n2)cc1 28.5%
Cc1ccc2cc3c(N)c4c(C)ccc(C)c4nc3nc2c1 -73.8%
Cc1cc(N2CCN(c3ccc([N+](=O)[O-])c4cccnc34)CC2)c2ccccc2n1 247%
Cc1ccc(N2C(=O)c3cccc4c([N+](=O)[O-])ccc(c34)C2=O)c2cccnc12 -3.7%
Cc1ccc2c(c1)NC(=O)[C@@]1(C)[C@@H](c3ccccc3)[C@H]3COc4ccccc4[C@@H]3N1C2=O 60.2%
CCN(CC)c1ccc(/C=C/c2cccc[n+]2C)c(OC)c1 -41.1%
O=C(N/N=C/c1ccccn1)c1sc2ccccc2c1Cl 13.7%
COc1ccc(C=C(c2nc3ccccc3s2)c2nc3ccccc3s2)cc1O 7.34%
CC(=O)Nc1cccc(-c2ccnc3c2CC(C(=O)NCc2ccco2)O3)c1 (stereo not drawn) -17.9%
Nc1nc(-c2ccccn2)nc(N)c1Cc1ccc(Cl)cc1Cl -18.4%
CC(=O)Nc1cccc(-c2ccnc3c2CC(C(=O)NCc2ccc(F)c(F)c2)O3)c1 (stereo not drawn) 8.31%
COc1ccc(CNC(=O)C2Cc3c(-c4ccc5c(c4)OCO5)ccnc3O2)cc1OC (stereo not drawn) 28.2%
CN(C)Cc1c(O)ccc2c1O/C(=C\C=C\c1ccccc1)C2=O 46.5%
COc1ccc(OC)c(NS(=O)(=O)c2ccc(N3CCCC3=O)cc2)c1 18.1%
O=C(CC(O)c1ccncc1)c1ccccc1O (stereo not drawn) 16.8%
COc1ccc(Cl)cc1/C=C/c1ccc2cccc(O)c2n1 3.84%
CCOC(=O)c1[nH]c2ccc(F)cc2c1NC(=O)C(C)N1CCc2cc(OC)c(OC)cc2C1 (stereo not drawn) 15.6%
C#CC(=O)CC1(CN(Cc2ccccc2)C(=O)OC(C)(C)C)CCCCC1 9.87%
CCN(CC(=O)Nc1ccccc1OC)CC(=O)Nc1ccccc1-c1ccccc1 29.8%
COC(=O)c1cc(=O)n(Cc2ccc3c(c2)OCO3)c(=Nc2ccc(F)c(Cl)c2)s1 24.9%
CC1=C([N+](=O)[O-])C(c2ccccc2)C2=C(N1)c1ccccc1C2=O (stereo not drawn) 32.6%
COc1cc2cc(/C=C/C(=O)c3ccco3)c(Cl)nc2cc1OC -37%
COc1ccc([N+](=O)[O-])cc1NC(=O)CCN1CCN(CCO)CC1 0.755%
NC(=O)CC(NC(=O)Cc1ccc(Cl)cc1)c1ccc(NC2CC3CCC2C3)c([N+](=O)[O-])c1 (stereo not drawn) 35%
NC(=O)CC(NC(=O)c1ccc(Br)cc1)c1ccc(N2CCCCCCC2)c([N+](=O)[O-])c1 (stereo not drawn) 19.6%
NC(=O)CC(NC(=O)Cc1ccc(Br)cc1)c1ccc(NC2CCCC2)c([N+](=O)[O-])c1 (stereo not drawn) 24.6%
CC(C)Nc1ccc(C(CC(N)=O)NC(=O)Cc2ccc(Br)cc2)cc1[N+](=O)[O-] (stereo not drawn) 1.2%
NC(=O)CC(NC(=O)Cc1ccc(Br)cc1)c1ccc(NCc2cc(F)ccc2F)c([N+](=O)[O-])c1 (stereo not drawn) 13.6% [at 5 µM]
CCCOc1ccc(F)cc1-c1cc(C(=O)Nc2ccc(C(C)C)cc2)[nH]n1 622%
Oc1c(Br)cc(Br)cc1CNc1cccc2cccnc12 29.7%
Nc1c(C(=O)Nc2ccc(S(=O)(=O)N3CCCC3)cc2)sc2nc3cc4c(cc3cc12)CCC4 -29.1%
c1ccc2c(-c3nc4ccccc4[nH]3)cccc2c1 52.4%
COc1cccc(C(=O)Nc2ccc3c(c2)C(=O)c2ccccc2C3=O)c1 51.9%
CCc1nn(C(C)C(=O)N2CCN(c3ccc(OC)cc3)CC2)c(=O)c2cc3occc3n12 (stereo not drawn) 26.4%
O=C(Nc1ccccc1-c1ccccc1)C1CCCC1 43.1%
CC#CC#Cc1cccc(=O)o1 18.2%
O=C(/C=C/c1ccccc1)c1ccc2c3c(cccc13)CC2 -3.84%
Cc1cc(NC(=O)CSc2nc3ccccc3c(=O)n2C2CCCC2)no1 25.9%
Cc1cc(NC(=O)/C=C/C(=O)N(CC(=O)NC2CCCC2)c2ccc(F)cc2)no1 5.47%
Nc1nc(Nc2ccccc2)sc1C(=O)c1ccccc1 6.8%
COc1ccccc1N1CCN(C(=O)c2ccc(Cl)c(S(=O)(=O)NCc3ccco3)c2)CC1 43%
COc1cc2ccccc2cc1C(=O)N1CCc2ccccc21 32.7%
CCOc1ccc(S(=O)(=O)Nc2cc(OC)ccc2OC)cc1 7.3%
COCCCNC(=O)c1cccc2c(-c3ccc(O)c(OC)c3)coc12 45.3%
COc1cc(-c2nc3cnccn3c2Nc2ccc(C)cc2)ccc1O 78.2%
COc1cc(OC)cc(C(=O)NNC(=O)c2ccc3ccccc3n2)c1 21%
CC(C)[n+]1ccn(C2=C([O-])c3ccccc3C(=O)/C2=N\S(=O)(=O)c2ccccc2)c1 -34.1%
O=C(CNC(=O)N1CC(=O)Nc2ccccc21)NCCCc1ccccc1 40.4%
CCC(C)[C@H](NC(=O)N1CC(=O)Nc2ccccc21)C(=O)Nc1ccccc1C (stereo partly drawn) 25.7%
CC(C)c1ccc(NC(=O)[C@@H](NC(=O)N2CC(=O)Nc3ccccc32)C(C)C)cc1 55.1%
